{"source": "paper PMC8384837", "about": "“Expanding the binding specificity for RNA recognition by a PUF domain”", "experiment_in_all_cases": "yeast three-hybrid, YBZ-1, SC-Leu-His + 0.5 mM 3-AT, 4 days", "settings_in_all_cases": "tags: N-Gal4 AD-HA kept; label: inside an RPR1-promoter hybrid RNA with tandem MS2 sites; ssRNA", "key": {"PUM1 PUF domain R6-VFV": {"target": "T1, PUM1 PUF domain R6-VFV (Homo sapiens, UniProt Q14671 828-1176, N1043V;Y1044F;Q1047V)", "T1 sequence": "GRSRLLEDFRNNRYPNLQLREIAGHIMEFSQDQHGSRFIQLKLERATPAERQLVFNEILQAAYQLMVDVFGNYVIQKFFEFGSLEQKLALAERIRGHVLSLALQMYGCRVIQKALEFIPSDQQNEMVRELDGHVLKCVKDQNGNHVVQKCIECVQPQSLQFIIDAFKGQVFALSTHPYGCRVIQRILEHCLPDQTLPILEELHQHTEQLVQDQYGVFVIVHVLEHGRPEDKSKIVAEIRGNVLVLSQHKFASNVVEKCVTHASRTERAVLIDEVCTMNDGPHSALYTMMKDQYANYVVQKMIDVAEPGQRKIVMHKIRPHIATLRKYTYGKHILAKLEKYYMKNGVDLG", "in_short": "(§1)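 Each repeat of the Pumilio-1 PUF domain was randomized at its three base-contacting residues, and these libraries were co-expressed from a centromeric plasmid with matching RNA elements in strain YBZ-1. After four days on SC-Leu (input) or SC-Leu-His + 0.5 mM 3-AT (selection), the repeat regions were PCR-amplified and Illumina-sequenced. The interaction score compares variant frequency between input and selection as a log change, computed in log2 with a pseudocount of 1 for absent variants.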"}, "PUM1 PUF domain R3-DYV": {"target": "PUM1 PUF domain R3-DYV (Homo sapiens, UniProt Q14671 828-1176, C935D;R936Y;Q939V)", "in_short": "as §1"}, "PUM1 PUF domain R6-WYR": {"target": "T2, PUM1 PUF domain R6-WYR (Homo sapiens, UniProt Q14671 828-1176, N1043W;Q1047R)", "T2 sequence": "T1 sequence with V216W, F217Y, V220R", "in_short": "as §1"}, "PUM1 PUF domain R3-GWS": {"target": "PUM1 PUF domain R3-GWS (Homo sapiens, UniProt Q14671 828-1176, C935G;R936W;Q939S)", "in_short": "as §1"}, "PUM1 PUF domain R5-RCS": {"target": "PUM1 PUF domain R5-RCS (Homo sapiens, UniProt Q14671 828-1176, C1007R;R1008C;Q1011S)", "in_short": "as §1"}, "PUM1 PUF domain R5-DHI": {"target": "PUM1 PUF domain R5-DHI (Homo sapiens, UniProt Q14671 828-1176, C1007D;R1008H;Q1011I)", "in_short": "as §1"}, "PUM1 PUF domain R5-KLT": {"target": "PUM1 PUF domain R5-KLT (Homo sapiens, UniProt Q14671 828-1176, C1007K;R1008L;Q1011T)", "in_short": "as §1"}, "PUM1 PUF domain R1-TTR": {"target": "PUM1 PUF domain R1-TTR (Homo sapiens, UniProt Q14671 828-1176, S863T;R864T;Q867R)", "in_short": "as §1"}, "PUM1 PUF domain R8-AHR": {"target": "PUM1 PUF domain R8-AHR (Homo sapiens, UniProt Q14671 828-1176, N1122A;Y1123H;Q1126R)", "in_short": "as §1"}, "PUM1 PUF domain R3-FIA": {"target": "PUM1 PUF domain R3-FIA (Homo sapiens, UniProt Q14671 828-1176, C935F;R936I;Q939A)", "in_short": "as §1"}}, "note": "Positions count from the first letter of the chain named.", "data": [{"sequence": "GGCUAGAACUAGUGGAUCCCCCGGCGCCCGGCGGCUCGAGCCCGGGUAAGUGUAAAUAGUCUGCAUGCCGCCGGGCGCCAUGCCUGCAGGUCGACUCUAGAAAACAUG", "values": [{"measurement": "binding signal", "setting": "PUM1 PUF domain R6-VFV", "result": "1.55 log2 enrichment (interaction score)"}, {"measurement": "binding signal", "setting": "PUM1 PUF domain R3-DYV", "result": "5.65 log2 enrichment (interaction score)"}, {"measurement": "binding signal", "setting": "PUM1 PUF domain R6-WYR", "result": "5.27 log2 enrichment (interaction score)"}, {"measurement": "binding signal", "setting": "PUM1 PUF domain R3-GWS", "result": "5.13 log2 enrichment (interaction score)"}]}, {"sequence": "GGCUAGAACUAGUGGAUCCCCCGGCGCCCGGCGGCUCGAGCCCGGGUAAGUGUUAAUAGUCUGCAUGCCGCCGGGCGCCAUGCCUGCAGGUCGACUCUAGAAAACAUG", "values": [{"measurement": "binding signal", "setting": "PUM1 PUF domain R5-RCS", "result": "2.74 log2 enrichment (interaction score)"}, {"measurement": "binding signal", "setting": "PUM1 PUF domain R5-DHI", "result": "4.16 log2 enrichment (interaction score)"}]}, {"sequence": "GGCUAGAACUAGUGGAUCCCCCGGCGCCCGGCGGCUCGAGCCCGGGUAAGUGUCAAUAGUCUGCAUGCCGCCGGGCGCCAUGCCUGCAGGUCGACUCUAGAAAACAUG", "values": [{"measurement": "binding signal", "setting": "PUM1 PUF domain R5-KLT", "result": "2.35 log2 enrichment (interaction score)"}, {"measurement": "binding signal", "setting": "PUM1 PUF domain R5-RCS", "result": "3.59 log2 enrichment (interaction score)"}]}, {"sequence": "GGCUAGAACUAGUGGAUCCCCCGGCGCCCGGCGGCUCGAGCCCGGGUAAGUGUAAAUCGUCUGCAUGCCGCCGGGCGCCAUGCCUGCAGGUCGACUCUAGAAAACAUG", "values": [{"measurement": "binding signal", "setting": "PUM1 PUF domain R1-TTR", "result": "4.01 log2 enrichment (interaction score)"}]}, {"sequence": "GGCUAGAACUAGUGGAUCCCCCGGCGCCCGGCGGCUCGAGCCCGGGUAAGUGAAAAUAGUCUGCAUGCCGCCGGGCGCCAUGCCUGCAGGUCGACUCUAGAAAACAUG", "values": [{"measurement": "binding signal", "setting": "PUM1 PUF domain R6-VFV", "result": "5.24 log2 enrichment (interaction score)"}]}, {"sequence": "GGCUAGAACUAGUGGAUCCCCCGGCGCCCGGCGGCUCGAGCCCGGGUAAGUGUAAUUAGUCUGCAUGCCGCCGGGCGCCAUGCCUGCAGGUCGACUCUAGAAAACAUG", "values": [{"measurement": "binding signal", "setting": "PUM1 PUF domain R3-DYV", "result": "3.08 log2 enrichment (interaction score)"}, {"measurement": "binding signal", "setting": "PUM1 PUF domain R3-GWS", "result": "1.22 log2 enrichment (interaction score)"}]}, {"sequence": "GGCUAGAACUAGUGGAUCCCCCGGCGCCCGGCGGCUCGAGCCCGGGUAAGCGUAAAUAGUCUGCAUGCCGCCGGGCGCCAUGCCUGCAGGUCGACUCUAGAAAACAUG", "values": [{"measurement": "binding signal", "setting": "PUM1 PUF domain R8-AHR", "result": "3.45 log2 enrichment (interaction score)"}]}, {"sequence": "GGCUAGAACUAGUGGAUCCCCCGGCGCCCGGCGGCUCGAGCCCGGGUAAGUGUAAGUAGUCUGCAUGCCGCCGGGCGCCAUGCCUGCAGGUCGACUCUAGAAAACAUG", "values": [{"measurement": "binding signal", "setting": "PUM1 PUF domain R3-FIA", "result": "3.2 log2 enrichment (interaction score)"}, {"measurement": "binding signal", "setting": "PUM1 PUF domain R3-GWS", "result": "1.75 log2 enrichment (interaction score)"}]}, {"sequence": "GGCUAGAACUAGUGGAUCCCCCGGCGCCCGGCGGCUCGAGCCCGGGUAAGUGUAAAUGGUCUGCAUGCCGCCGGGCGCCAUGCCUGCAGGUCGACUCUAGAAAACAUG", "values": [{"measurement": "binding signal", "setting": "PUM1 PUF domain R1-TTR", "result": "2.5 log2 enrichment (interaction score)"}]}]}
